# Screening data from PubChem.
# L3MBTL1 inh: blocks human L3MBTL1; Q9Y468; AlphaScreen L3MBTL1–H3K9me1 peptide binding; Potency, µM (doses to about 57.1 µM), usual class: inhibitors; 0.66% of 230,000 active; AID 485360; note: nearly all actives have a fitted effect of over 60% in size
#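 First, the protein-peptide complex forms for 30 min at room temperature (L3MBTL1 50 nM, biotinylated H3K9me1 peptide 75 nM). Next, compounds are pin-transferred and incubated 30 min. Finally, AlphaScreen beads are added and read after 30 min.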
# PLK1 PBD block: inhibitors of human PLK1 polo-box domain binding; P53350; AID 720504; 2.8% of 360,000 active; Potency, µM, most hits filed as inhibitors; Plk1 PBD binding of FITC phosphopeptide, fluorescence polarization; note: series mostly up to about 57 µM; nearly all actives have a fitted effect of over 65% in size
# Target sequence (P53350 whole entry, looked up, the tested form may be a part): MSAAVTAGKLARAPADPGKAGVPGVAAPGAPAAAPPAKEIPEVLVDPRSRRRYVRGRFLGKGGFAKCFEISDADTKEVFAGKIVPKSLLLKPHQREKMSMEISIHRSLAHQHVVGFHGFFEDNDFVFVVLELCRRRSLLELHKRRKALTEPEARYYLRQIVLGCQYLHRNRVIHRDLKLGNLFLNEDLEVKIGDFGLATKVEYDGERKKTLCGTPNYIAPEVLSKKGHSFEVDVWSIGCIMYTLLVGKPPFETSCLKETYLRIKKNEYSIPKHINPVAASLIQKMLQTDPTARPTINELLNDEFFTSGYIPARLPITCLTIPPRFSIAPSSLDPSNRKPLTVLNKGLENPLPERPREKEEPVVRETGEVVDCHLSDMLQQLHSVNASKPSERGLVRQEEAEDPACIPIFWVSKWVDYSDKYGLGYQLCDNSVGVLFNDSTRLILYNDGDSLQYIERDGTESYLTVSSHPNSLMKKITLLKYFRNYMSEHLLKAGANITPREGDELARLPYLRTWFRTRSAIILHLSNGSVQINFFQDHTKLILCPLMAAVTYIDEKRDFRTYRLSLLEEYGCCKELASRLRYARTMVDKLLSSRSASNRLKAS
# JMJD2A Tudor inh: JMJD2A Tudor domain (human) inhibition; AlphaScreen JMJD2A-Tudor / H3K4me3 peptide binding; Potency, µM (doses to about 114 µM), hits mostly inhibitors; 4.4% of 390,000 active; note: nearly all actives have a fitted effect of over 50% in size
# VDR inh: vitamin D3 receptor (human) inhibition; 0.93% of 400,000 active; AID 504847; VDR-SRC2-3 peptide fluorescence polarization, 2 h; Potency, µM, hits mostly inhibitors
#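 Reagent solutions, kept cold and dark, are dispensed first; compounds are then pinned in at 23 nl, plates briefly spun, and incubated 2 h at ambient temperature. Inhibition of VDR–SRC2-3 peptide binding is read by fluorescence polarization.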
# BAZ2B inh: inhibitors of human BAZ2B bromodomain. AlphaScreen BAZ2B-H3K14Ac peptide displacement. AID 504333. Potency, µM (titrated, usually from 114 µM), actives largely listed as inhibitors. 4.4% of 360,000 active. Q9UIF8; note: nearly all actives have a fitted effect of over 60% in size
#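 BAZ2B 50 nM plus b-H3(5-23)K14Ac 50 nM, PBS pH 7.4/0.01% Tween-20, 30 min RT; compound added (max 110 uM), 30 min RT; streptavidin donor/Ni-chelate acceptor beads 10 ug/mL final, 20 min dark; AlphaScreen read.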
# HP1b chromo inh: HP1-beta chromodomain-methylated histone interaction inhibition; Potency, µM (top dose mostly 114 µM), hits mostly inhibitors; P83916; AID 540317; 0.56% of 390,000 active; AlphaScreen HP1-beta / biotin-H3K9me3 peptide binding; note: nearly all actives have a fitted effect of over 70% in size
#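 AlphaScreen: HP1-beta (50 nM) preformed 30 min with biotin-H3(1-18)K9me3 peptide (50 nM) in PBS pH 7.4, 0.01% Tween-20. Compound added for 30 min at RT, then streptavidin donor/nickel chelate acceptor beads (10 ug/mL) for 30 min.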
# A number is an active result; n = inactive; u = inconclusive; x = no result given; ! = a repeat was not active; [ ] = another dose, or the depositor's remark. In the library only some 6.9% were active in any assay of this set; here they are far more common. Calls come from the whole dose curve; as a rule, active = well fitted curve in the direction sought with a large enough effect; inconclusive = small, poorly fitted or top-dose-only effect, or another doubt; inactive = no such curve, though single readings can be large; an effect the other way counts as inactive or inconclusive.
SMILES,L3MBTL1 inh,PLK1 PBD block,JMJD2A Tudor inh,VDR inh,BAZ2B inh,HP1b chromo inh
CN1C(C(=O)Nc2ccc(C(=O)O)cc2)=C(O)c2ccccc2S1(=O)=O,n,n,79.4µM,n,n,n
O=C(CCS(=O)(=O)Cc1ccccc1)Nc1nc2c(s1)CCCC2,n,n,n,n,n,n
Cc1nn(-c2ccccc2)c2c1C(c1ccc(Br)s1)C(C#N)=C(N)O2 (stereo unspecified),u,u,13µM,n,11µM,u
COc1ccc(C(C)C(=O)c2ccc(O)cc2O)cc1 (stereo unspecified),x,x,x,n,x,x
N#CC(=Cc1ccc(O)cc1)C(N)=C(C#N)C#N,n,n,n,n,n,n
CN1CCCC2(CCN(S(=O)(=O)c3ccccc3)CC2)C1,x,x,x,n,x,x
C#CCCC(=O)c1ccccc1/C=[N+](\[O-])c1ccccc1,n,n,u,n,n,n
CC(C)[C@@H]1Cc2[nH]n(C)c(=O)c2[C@H](c2ccc(F)cc2)O1,x,n,x,x,x,x
COc1ccc(/C=C/C(=O)c2cccs2)c(OC)c1,x,x,x,11.2µM,x,x
CCOc1ccc(/C(O)=C2\C(=O)C(=O)N(c3cc(C)on3)C2c2ccccc2OC)cc1 (stereo unspecified),n,n,n,n,n,n
CCOC(=O)CCc1c(C)nc2cc(-c3cc(OC)cc(OC)c3)[nH]n2c1=O,x,x,n,n,x,n
Fc1ccc(-c2noc3ncnc(NC4CCCCC4)c23)cc1,x,x,n,n,n,n
OC[C@@H](O)[C@@H](O[C@@H]1O[C@H](CO)[C@H](O)[C@H](O)[C@H]1O)[C@H](O)[C@@H](O)CO,x,n,n,n,x,n
N[C@@H](Cc1ccc(O)cc1)c1nnc([C@H](CO)NC(=O)C2CCNCC2)o1,n,n,n,n,n,n
CCC(=O)NCC(=O)OCC(=O)c1ccccc1,n,2.99µM,u,n,n,u
Cn1c(NC(=S)Nc2ccccc2)nc2ccccc21,n,23.8µM,n,u,n,n
COc1ccc(S(=O)(=O)CCC(=O)N2c3ccccc3CC2C)cc1 (stereo unspecified),x,n,n,n,n,n
COCc1c(C(=O)N2CCN(S(=O)(=O)c3ccccc3Cl)CC2)oc2ccccc12,n,n,n,n,n,n
CCCC(c1nnnn1C1CCCC1)N1CCN(C(=O)c2ccco2)CC1 (stereo unspecified),n,n,u,n,u,n
Cc1ccc(C(c2cccc(Br)c2)c2c(C)[nH]c3ccccc23)s1 (stereo unspecified),x,x,u,n,n,n
COC(=O)C1=CN(c2cccc(OCc3ccccc3)c2)C(N)=C(C#N)C1c1cccc(F)c1 (stereo unspecified),x,n,x,x,x,x
COc1cc2c(cc1OC)n(CC(=O)NC1CCCCCC1)n1c(C)cc(=O)nc21,x,26.7µM,50.1µM,n,n,n
[N-]=[N+]=CC(=O)CCCN1C(=O)c2ccccc2C1=O,n,n,n,n,n,n
COC(=O)C1=C(C)N(Cc2ccccc2)C(=NCCc2c[nH]c3ccccc23)N[C@H]1c1cccc(C(F)(F)F)c1,n,n,56µM,n,u,n
COc1ccc(S(=O)(=O)c2nnn(-c3ccc(C(C)C)cc3)c2C)cc1,x,x,n,n,n,n
SMILES,L3MBTL1 inh,PLK1 PBD block,JMJD2A Tudor inh,VDR inh,BAZ2B inh,HP1b chromo inh
O=C(C=Cc1ccco1)c1cc(Cl)ccc1O,x,n,22.4µM,u,x,50.1µM
O=C1CSC(=S)N1N=Cc1ccc(Cl)s1,x,n,28.2µM,u,x,u
COCCN=C1N[C@@H](c2cccc(C(F)(F)F)c2)C(C(=O)OC)=C(C)N1Cc1ccccc1,n,n,u,n,n,n
CC(Cl)C(=O)NNC(=O)CNS(=O)(=O)c1ccccc1 (stereo unspecified),n,26.7µM,n,n,n,n
COc1ccccc1C1=NN(C(=O)c2ccccc2)C(c2ccc(Br)cc2)C1 (stereo unspecified),x,n,n,n,u,n
COC(=O)[C@H](COC(C)(C)C)NC(=O)O[C@@H]1C(=O)c2ccc(OC)cc2O[C@H]1c1ccc2c(c1)OCO2,x,x,x,n,x,x
COc1ccc(N2C(=O)CC(Sc3n[nH]c(-c4ccccc4)n3)C2=O)cc1 (stereo unspecified),n,27µM,5µM,n,n,u
O=C(COc1cccnc1[N+](=O)[O-])Nc1ccc2c(c1)OC(F)(F)O2,n,n,n,n,n,n
Cc1ccc(/C=C2\C(=N)N3N=C(CC(=O)N4CCOCC4)SC3=NC2=O)o1,x,27µM,56µM,n,n,n
CN1C(=O)/C(=C/c2ccc(C(=O)Nc3ccc(O)cc3C(=O)O)cc2)SC1=S,x,u,45µM,u,22µM,45µM
Cc1ncoc1C(=O)N1CCc2c([nH]c3ccccc23)C1C1CCCCC1 (stereo unspecified),n,n,u,n,25.1µM,n
Cc1cccc(-n2c(CNC(=O)c3cccc([N+](=O)[O-])c3C)n[nH]c2=S)c1,x,n,16µM,n,x,n
O=C(O)c1cc(-c2ccc(/C=C3/SC(=S)N(Cc4ccccc4)C3=O)o2)ccc1Cl,x,n,56µM,n,u,u
COc1ccc(CCNc2nc(C)c(C(C)=O)s2)cc1OC,x,4.7µM,u,40µM,u,u
COc1ccc(-n2c(C)cc(-c3csc(N)n3)c2C)cc1,n,n,45µM,n,45µM,u
Cc1ccc(S(=O)(=O)CCN2CCC(O)(c3ccccc3)CC2)cc1,x,n,n,n,n,n
C/C(=N\Nc1ccc(Cl)c(C(=O)O)c1)c1ccc(Br)s1,x,23.8µM,28.2µM,n,u,u
COc1cc(/C=C(\C#N)c2nc3ccccc3[nH]2)cc(Cl)c1OCc1ccccc1Cl,x,x,n,n,n,n
O=C(CCCCCNC(=O)c1ccccc1Br)N=Nc1c(O)[nH]c2ccccc12,n,n,n,n,u,n
O=C(Nc1ccccc1)c1ccc(-c2ccc(F)cc2)s1,n,n,n,n,n,n
CCOC(=O)c1c(C)[nH]c(C(=O)COC(=O)COc2ccccc2C=O)c1C,n,18.9µM,44.7µM,u,n,n
Cc1cccc(N2C(=O)/C(=C\c3ccc(C(=O)O)cc3)c3ccccc3C2=O)c1,n,6.7µM,n,u,u,n
C=CCc1cc(Cl)ccc1OCCCNC(C)C,n,n,31.6µM,n,56.2µM,u
CC(=O)Nc1cc(C(=O)NCc2ccco2)ccc1Sc1ccc(C)cc1,n,n,n,n,u,n
Cc1ccc(OC(=O)CSc2nnc(-c3ccc4c(c3)OCO4)o2)c(C)c1,x,x,n,n,n,n
Cc1ccc(S(=O)(=O)N2CC(O)C[C@H]2C(=O)OCC(=O)c2ccccc2)cc1 (stereo partly specified),n,n,n,n,n,n
Cn1c(N)c(C(=O)COC(=O)c2ccccn2)c(=O)n(C)c1=O,n,n,79µM,n,79µM,n
CCOC(=O)C1CCCN(Cc2ccc(OCC)cc2)C1 (stereo unspecified),x,n,20µM,n,u,u
